Compound activity from PubChem BioAssay.
HSF1 inh: HSF1 inhibition; 0.77% of 300,000 active; activity change, negative = inhibition, % at 7.5 µM (by protocol); NIH3T3-HGL HSE-luciferase, MG132-induced, luminescence 8 h; active compounds read low;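 active means more than half of replicate wells show activity change below -50%, luminescence cut by over half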;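 further: luciferase reports HSF-1 transcriptional activity via heat shock element; 0% = median of DMSO wells and -100% = zero luminescence signal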
HSF1 activator: increases HSF-1 driven luciferase reporter signal | 1.7% of 300,000 active | NIH3T3-HGL HSF-1 luciferase reporter, MG132, 8 h; 100% = twice DMSO control signal | activation, % at 9 µM;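 active means mean replicate activation of at least 50% with a set share of replicates each reaching 50%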;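 further: 0% = median of the neutral control wells and 100% = twice that signal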
NOD2-RIPK2 inh: blocks binding of human NOD2 to RIPK2 | 0.38% of 360,000 active | AID 624267 | CHO BLA complementation NOD2-RIPK2, CCF4 ratio | inhibition, % at 4.98 µM; in the data active means inhibition above about 21%;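 further: 0% = vehicle only and 100% = reference blocker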
TLR4 MyD88 comp: TLR4-MyD88 interaction inhibition in cells | HeLa CL3-4 TLR4/MyD88 BLA complementation, FRET ratio | AID 861 | inhibition, % at 8.4 µM | 0.18% of 200,000 active | O00206+Q99836; in the data active means inhibition above about 25%;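 further: 0% = vehicle and 100% = reference inhibitor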
TLR9-MyD88 inh: TLR9-MyD88 interaction inhibition | inhibition, % at 4.98 µM | CHO BLA complementation TLR9-MyD88, CCF4 FRET ratio | 0.21% of 340,000 active | Q9NR96+Q99836;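 active means inhibition above the mean over all tested compounds plus 3 SD, cut at about 21% in these data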;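 further: 0% = DMSO only wells and 100% = clavulanate BLA inhibitor control wells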
The depositor's hits bear a star; ? = inconclusive; / = no result given. Rows were chosen to be rich in hits. Some 2.4% of all compounds tested hit in one or more screens of this group.

SMILES	HSF1 inh	HSF1 activator	NOD2-RIPK2 inh	TLR4 MyD88 comp	TLR9-MyD88 inh
CCOc1ccccc1C1C(C#N)=C(N)N(N(C)C)C2=C1C(=O)CCC2 (stereo not drawn)	-7	-1	-3	/	1
Cn1c(NC(=O)CCC2CCCCC2)cc(=O)n(C)c1=O	36	55*	-12	-7	8
O=C(CNc1cccc2ccccc12)N/N=C/c1ccc([N+](=O)[O-])cc1	31	77*	0	-2	-1
Clc1cccc(Cc2c(C3CCCCC3)nc3ccc(Br)cn23)c1	/	/	5	/	/
CNC[C@H](Cc1ccccc1)NC[C@@H](Cc1cccc2ccccc12)NCCc1ccc(C)cc1	-91*	-92	19	/	0
Cc1cccc(NC(=O)CN2C(=O)N/C(=C/c3cc(C)n(C(C)C)c3C)C2=O)c1	-57*	-66	-13	4	7
COc1ccc2nc(NC(=O)c3ccc([N+](=O)[O-])o3)sc2c1	100	132*	0	/	3
O=C(CCCl)Nc1nc2c(s1)CCc1ccccc1-2	146	175*	2	/	2
O=C(C1CCC1)N1CCc2cc(S(=O)(=O)N3CCN(c4ccccn4)CC3)ccc21	25	63*	-8	-4	-4
O=c1cc(CSc2ccc(Cl)cc2)nc(-c2ccccc2)[nH]1	19	21	-11	3	/
CCN1C(=O)c2cccc3c(S(=O)(=O)Nc4ccccc4)ccc1c23	32	59*	4	-12	-2
O=C1CN(C(=O)c2ccc(Br)o2)C(c2ccc(F)cc2)c2cc(Cl)ccc2N1 (stereo not drawn)	29	55*	1	-1	-1
COc1cccc(-c2csc(NC(=O)Nc3ccccc3)n2)c1	-60*	-70	-9	/	7
O=c1c2cc(F)ccc2sn1-c1ccc(F)cc1	/	/	19	/	16
COc1cc(/C=C2/C(=O)CNC2=O)ccc1O	-1	7	-3	3	1
CCOC(=O)c1c(C)c(C(=O)NCCc2ccccc2)c(C)n1C	40	77*	-15	8	4
CC(Sc1nnc(-c2cccnc2)n1N)C(=O)NCCC1=CCCCC1 (stereo not drawn)	/	/	-12	/	-2
CCOc1cc(CNc2ccc(N3CCOCC3)cc2)cc(Br)c1OCC	-26	-26	-3	0	11
CN1CCN(CCCNC(=O)c2ccc3c(Cl)c4c(nc3c2)CCCC4)CC1	15	4	7	/	6
CCOC(=O)C1=C(C)OC2(O)c3ccccc3C(=O)C12O (stereo not drawn)	10	21	-2	/	/
CCC(=O)Nc1ccc(C(=O)OCc2ccccc2Cl)cc1	61	116*	11	-6	2
CCN1/C(=C/C=C/c2oc3ccc4ccccc4c3[n+]2CC)Oc2ccc3ccccc3c21	238	300*	/	18	/
Cc1cc(C)nc(Sc2ccc([N+](=O)[O-])cc2[N+](=O)[O-])n1	45	66*	10	-5	-4
CCOC(=O)N1CCC(NC(=O)CSCc2nc(-c3ccc(OCC)cc3)oc2C)CC1	20	34	5	/	-5
CCc1nc2ccc(C(=O)N3CCN(C(=O)c4ccco4)CC3)cn2c1N(C)C(=O)Nc1ccccc1OC	/	/	-4	/	/
SMILES	HSF1 inh	HSF1 activator	NOD2-RIPK2 inh	TLR4 MyD88 comp	TLR9-MyD88 inh
Cc1nc([N+](=O)[O-])c(Sc2nc3ccccc3[nH]2)n1Cc1ccccc1	46	56*	-6	3	-11
CCOC(=O)c1ccc2nc(NC(C)=O)sc2c1	10	?	4	-10	-6
COc1ccc(-n2c(SCc3ccc([N+](=O)[O-])cc3)nnc2-c2ccc(C)cc2)cc1	26	57*	-7	-1	-5
O=S(=O)(Nc1nc2ccccc2nc1N1CCc2ccccc2C1)c1ccc(Cl)cc1	20	57*	2	6	-8
CCn1c2ccccc2c2cc(NC(C)=O)ccc21	6	19	-11	-1	4
O=C1c2ccccc2C(=O)N1CCOc1ccccc1Cl	31	71*	-11	/	0
Cc1cc(O)c(C(=O)/C=C/c2cccc([N+](=O)[O-])c2)c(=O)o1	3	-11	2	/	-6
CC(O)CNc1nc2sc3c(c2c(=O)n1Cc1ccco1)CCCCC3 (stereo not drawn)	-24	-37	7	/	-9
CC(O/N=C\c1ccccc1O)C(=O)Nc1ccccc1C(=O)N1CCOCC1 (stereo not drawn)	-58*	-69	-4	-3	-7
Nc1nc(Nc2cccc3ccccc23)nc(C2CCCC2=O)n1 (stereo not drawn)	7	53*	/	2	/
COc1ccc(-c2cc(NC(C)=O)c3ncc(-c4ccc(F)cc4)n3c2)cc1OC	/	/	0	/	/
CC(=O)c1ccc(Nc2c3c(nc4ccccc24)CCCC3)cc1	22	66*	6	/	2
Cc1ccc(OCC(=O)Nc2ccccc2C(=O)N2CCCCC2)cc1	-53*	-64	-5	/	1
COC(=O)c1sc(NC(=O)COc2ccccc2C)nc1C	11	57*	-5	-5	3
COc1ccccc1CN1CC(C(=O)NCCc2ncccc2C)CCC1=O (stereo not drawn)	31	79*	-7	/	2
CCCNC(=O)c1ccc2c(=O)c(O)c(-c3ccc(Cl)c([N+](=O)[O-])c3)[nH]c2c1	-3	-12	-13	/	4
Nc1nnc(SCC(=O)c2ccccc2)s1	-7	4	0	-7	0
CCOC(=O)c1c(-c2ccccc2)cn2ccccc12	21	19	0	-15	1
Cc1ccccc1NC(=O)CCNS(=O)(=O)c1cccc2nsnc12	15	40	3	/	-6
O=c1c2ccccc2nnn1CSc1ccc2c(c1)OCCO2	49	76*	16	11	1
COc1cccc2c1C(=O)c1c(O)c3c(c(O)c1C2=O)C[C@](O)(C(C)=O)C[C@H]3O[C@@H]1C[C@@H](N)[C@@H](O)[C@@H](C)O1	-67*	-63	-2	/	-3
Cc1ccc(NC(=O)CCS(=O)(=O)c2cc3[nH]c(=O)c(=O)[nH]c3cc2C)cc1	-6	-22	-7	/	-1
CC1(C)CC(=O)C(C2C3=C(CC(C)(C)CC3=O)OC3=C2C(=O)CC(C)(C)C3)=C(O)C1	23	67*	-8	/	4
Cc1ccc2ccc(C(Nc3ccccn3)c3ccccc3)c(O)c2n1 (stereo not drawn)	-7	-4	5	0	6
CC(C)(C)OC(=O)NCc1ccc(CNC(=O)c2[nH]cnc2C(=O)NC2CCN(C(=O)OC(C)(C)C)CC2)cc1	/	/	-2	/	-3
C[C@H](CO)N1C[C@H](C)[C@@H](CN(C)S(=O)(=O)c2ccc(F)cc2)Oc2ccc(NC(=O)CCN3CCOCC3)cc2C1=O	/	/	-4	/	1
CCCNC(=O)c1noc2c1CCc1cc(OC)ccc1-2	18	67*	-10	-7	2
Cc1ccc(O)c(NC(=O)c2cc(-c3cccs3)on2)c1	66	75*	-6	/	3
Cc1ccn2cc(CSc3ccccc3)nc2c1	42	53*	-9	-2	-1
